Test results taken from the supplement of paper PMC12669032.

What was measured:
Experiment in all cases: growth AUC relative to DMSO control (median of replicates) (fraction); higher = more growth (less inhibition), active = hit call of the paper
Conditions in all cases: 20 µM; 24 h;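 active = AUC reduced over 20% with Padj below 0.05 in at least 2 of 3 replicates; inactive = otherwise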
Akkermansia muciniphila = system: Akkermansia muciniphila
Method in brief: (§1)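 Starting at OD600 0.05, gut bacterial monocultures in mGAM were grown anaerobically at 37 °C with 20 µM compound (1% DMSO) under pierced gas-permeable seals. OD600 was read every hour for 24 h, and the lowest OD of each curve was set to 0. Area under the growth curve was normalised to the plate median of solvent-only wells, or to row and column medians on the industrial chemical plate, and the median of three biological replicates grown on separate days is given.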

Bacteroides caccae = system: Bacteroides caccae
Method in brief: as §1

Bacteroides clarus = system: Bacteroides clarus
Method in brief: as §1

Bacteroides dorei = system: Bacteroides dorei
Method in brief: as §1

Bacteroides stercoris = system: Bacteroides stercoris
Method in brief: as §1

[1] = system: Bacteroides thetaiotaomicron
Method in brief: as §1

Bacteroides uniformis = system: Bacteroides uniformis
Method in brief: as §1

[2] = system: Bifidobacterium longum subsp. longum
Method in brief: as §1

Clostridium difficile = system: Clostridium difficile
Method in brief: as §1

Collinsella aerofaciens = system: Collinsella aerofaciens
Method in brief: as §1

Coprococcus comes = system: Coprococcus comes
Method in brief: as §1

Escherichia coli ED1a = system: Escherichia coli ED1a
Method in brief: as §1

Escherichia coli IAI1 = system: Escherichia coli IAI1
Method in brief: as §1

Eubacterium rectale = system: Eubacterium rectale
Method in brief: as §1

[3] = system: Fusobacterium nucleatum subsp. animalis
Method in brief: as §1

Lactobacillus gasseri = system: Lactobacillus gasseri
Method in brief: as §1

Lactobacillus paracasei = system: Lactobacillus paracasei
Method in brief: as §1

Odoribacter splanchnicus = system: Odoribacter splanchnicus
Method in brief: as §1

[4] = system: Parabacteroides distasonis
Method in brief: as §1

Parabacteroides merdae = system: Parabacteroides merdae
Method in brief: as §1

Measured: growth AUC

O=S(=O)(Cc1ccc(Cl)cc1)c1ccc(Cl)cc1
inactive: Akkermansia muciniphila 0.848 | Bacteroides caccae 1 | Bacteroides clarus 0.981 | Bacteroides dorei 1.02 | Bacteroides stercoris 1.12 | [1] 0.963 | Bacteroides uniformis 0.997 | [2] 1.03 | Clostridium difficile 1.01 | Collinsella aerofaciens 1.01 | Coprococcus comes 0.978 | Escherichia coli ED1a 0.97 | Escherichia coli IAI1 1.02 | Eubacterium rectale 1.02 | [3] 0.977 | Lactobacillus gasseri 1.04 | Lactobacillus paracasei 1.03 | Odoribacter splanchnicus 0.995 | [4] 1 | Parabacteroides merdae 0.98

CC1CN(C2CCCCCCCCCCC2)CC(C)O1 (mixture of isomers)
inactive: Akkermansia muciniphila 0.892 | Bacteroides caccae 1.01 | Bacteroides clarus 0.967 | Bacteroides dorei 1.06 | Bacteroides stercoris 0.84 | [1] 0.985 | Bacteroides uniformis 1.08 | [2] 0.985 | Clostridium difficile 0.961 | Collinsella aerofaciens 0.915 | Coprococcus comes 0.992 | Escherichia coli ED1a 0.994 | Escherichia coli IAI1 0.971 | Eubacterium rectale 1.23 | [3] 0.955 | Lactobacillus gasseri 0.926 | Lactobacillus paracasei 1.02 | Odoribacter splanchnicus 1.14 | [4] 1.02 | Parabacteroides merdae 0.97

CCCCOC(=O)C(C)Oc1ccc(Oc2ccc(C(F)(F)F)cn2)cc1 (stereo not given)
inactive: Akkermansia muciniphila 1.13 | Bacteroides caccae 1.01 | Bacteroides clarus 0.977 | Bacteroides dorei 0.951 | Bacteroides stercoris 1.08 | [1] 0.959 | Bacteroides uniformis 0.891 | Clostridium difficile 1.01 | Collinsella aerofaciens 0.963 | Coprococcus comes 0.987 | Escherichia coli ED1a 1.02 | Escherichia coli IAI1 1.01 | Eubacterium rectale 1.09 | [3] 0.997 | Lactobacillus gasseri 0.914 | Lactobacillus paracasei 0.985 | Odoribacter splanchnicus 1.02 | [4] 0.768 | Parabacteroides merdae 0.961
active: [2] 0.681

O=C(Nc1ccc(F)cc1-c1ccc(Cl)c(Cl)c1)c1cn[nH]c1C(F)F
active: Bacteroides clarus 0.724 | Bacteroides stercoris 0.349 | [1] 0.635 | Bacteroides uniformis 0.689 | Odoribacter splanchnicus 0.553 | [4] 0.373 | Parabacteroides merdae 0.779
inactive: Akkermansia muciniphila 1.02 | Bacteroides caccae 0.865 | Bacteroides dorei 0.968 | [2] 0.952 | Clostridium difficile 0.971 | Collinsella aerofaciens 1.01 | Coprococcus comes 0.916 | Escherichia coli ED1a 0.974 | Escherichia coli IAI1 0.945 | Eubacterium rectale 0.82 | [3] 0.983 | Lactobacillus gasseri 0.814 | Lactobacillus paracasei 0.953

CCCCCCCC(=O)Oc1c(Br)cc(C#N)cc1Br
inactive: Akkermansia muciniphila 1.06 | Bacteroides caccae 0.934 | Bacteroides clarus 0.959 | Bacteroides dorei 1.04 | Bacteroides stercoris 0.842 | [1] 1.04 | Bacteroides uniformis 0.983 | [2] 1.06 | Clostridium difficile 1.02 | Collinsella aerofaciens 0.971 | Coprococcus comes 1.01 | Escherichia coli ED1a 0.973 | Escherichia coli IAI1 0.924 | Eubacterium rectale 1.15 | [3] 0.966 | Lactobacillus gasseri 0.987 | Lactobacillus paracasei 0.863 | Odoribacter splanchnicus 1.12 | [4] 0.975 | Parabacteroides merdae 0.922

CCC(C)Nc1nc(N)nc(Cl)n1 (stereo not given)
inactive: Akkermansia muciniphila 1.09 | Bacteroides caccae 0.906 | Bacteroides clarus 0.995 | Bacteroides dorei 1.02 | Bacteroides stercoris 1.16 | [1] 1.01 | Bacteroides uniformis 0.949 | [2] 1.03 | Clostridium difficile 0.974 | Collinsella aerofaciens 1.01 | Coprococcus comes 0.981 | Escherichia coli ED1a 1 | Escherichia coli IAI1 1.01 | Eubacterium rectale 1.05 | [3] 1.03 | Lactobacillus gasseri 0.996 | Lactobacillus paracasei 1.02 | Odoribacter splanchnicus 0.976 | [4] 1.01 | Parabacteroides merdae 1.03

CCOCCOC(=O)C(C)Oc1ccc(Oc2ncc(C(F)(F)F)cc2Cl)cc1 (stereo not given)
inactive: Akkermansia muciniphila 1.02 | Bacteroides caccae 0.955 | Bacteroides clarus 0.968 | Bacteroides dorei 0.948 | Bacteroides stercoris 0.903 | [1] 0.998 | Bacteroides uniformis 0.903 | [2] 1.01 | Clostridium difficile 1.01 | Collinsella aerofaciens 1.03 | Coprococcus comes 0.989 | Escherichia coli ED1a 0.996 | Escherichia coli IAI1 0.986 | Eubacterium rectale 1.05 | [3] 1.05 | Lactobacillus gasseri 0.952 | Lactobacillus paracasei 1.02 | Odoribacter splanchnicus 1.07 | [4] 0.859 | Parabacteroides merdae 0.991

O=S(=O)(Oc1ccc(Cl)cc1)c1ccccc1
inactive: Akkermansia muciniphila 0.785 | Bacteroides caccae 0.959 | Bacteroides clarus 0.967 | Bacteroides dorei 0.941 | Bacteroides stercoris 0.874 | [1] 0.964 | Bacteroides uniformis 0.972 | [2] 1.01 | Clostridium difficile 1 | Collinsella aerofaciens 0.978 | Coprococcus comes 0.997 | Escherichia coli ED1a 0.981 | Escherichia coli IAI1 0.967 | Eubacterium rectale 0.874 | [3] 0.872 | Lactobacillus gasseri 0.99 | Lactobacillus paracasei 1.08 | Odoribacter splanchnicus 0.987 | [4] 0.974 | Parabacteroides merdae 0.957

COc1nc(N)nc(C(F)(F)F)n1
inactive: Akkermansia muciniphila 0.945 | Bacteroides caccae 0.985 | Bacteroides clarus 0.992 | Bacteroides dorei 1.01 | Bacteroides stercoris 0.988 | [1] 0.985 | Bacteroides uniformis 1.01 | [2] 1.04 | Clostridium difficile 1.03 | Collinsella aerofaciens 1.02 | Coprococcus comes 1.05 | Escherichia coli ED1a 0.998 | Escherichia coli IAI1 1 | Eubacterium rectale 0.958 | [3] 1.04 | Lactobacillus gasseri 1.08 | Lactobacillus paracasei 0.964 | Odoribacter splanchnicus 1.01 | [4] 1.03 | Parabacteroides merdae 1.02

CCOc1nc(F)cc2nc(S(=O)(=O)Nc3c(Cl)cccc3C(=O)OC)nn12
inactive: Akkermansia muciniphila 0.983 | Bacteroides caccae 0.999 | Bacteroides clarus 0.984 | Bacteroides dorei 0.988 | Bacteroides stercoris 0.978 | [1] 0.999 | Bacteroides uniformis 0.987 | [2] 0.982 | Clostridium difficile 0.98 | Collinsella aerofaciens 1.02 | Coprococcus comes 0.984 | Escherichia coli ED1a 0.991 | Escherichia coli IAI1 1.01 | Eubacterium rectale 0.967 | [3] 0.995 | Lactobacillus gasseri 1.01 | Lactobacillus paracasei 1.06 | Odoribacter splanchnicus 1.04 | [4] 1.05 | Parabacteroides merdae 1.02

[O-][n+]1nc(-n2ccnc2)nc2ccc(Cl)cc21
inactive: Akkermansia muciniphila 0.972 | Bacteroides caccae 1.07 | Bacteroides clarus 1 | Bacteroides dorei 1.05 | Bacteroides stercoris 0.911 | [1] 0.99 | Bacteroides uniformis 1.04 | [2] 0.974 | Clostridium difficile 0.957 | Collinsella aerofaciens 0.964 | Coprococcus comes 1.04 | Escherichia coli ED1a 0.95 | Escherichia coli IAI1 0.956 | Eubacterium rectale 1.12 | [3] 1.06 | Lactobacillus gasseri 0.831 | Lactobacillus paracasei 1.01 | Odoribacter splanchnicus 1.03 | [4] 0.897 | Parabacteroides merdae 1.02

C=CCOC(Cn1ccnc1)c1ccc(Cl)cc1Cl (stereo not given)
active: Coprococcus comes 0.0723 | Eubacterium rectale 0.0607
inactive: Akkermansia muciniphila 0.972 | Bacteroides caccae 0.944 | Bacteroides clarus 0.96 | Bacteroides dorei 0.959 | Bacteroides stercoris 1.12 | [1] 0.983 | Bacteroides uniformis 0.941 | [2] 1.05 | Clostridium difficile 0.926 | Collinsella aerofaciens 0.873 | Escherichia coli ED1a 0.986 | Escherichia coli IAI1 0.967 | [3] 0.938 | Lactobacillus gasseri 0.851 | Lactobacillus paracasei 0.969 | Odoribacter splanchnicus 0.882 | [4] 0.847 | Parabacteroides merdae 0.919

CCCCCCCC/C=C\CCCCCCCCCCCCC
inactive: Akkermansia muciniphila 0.969 | Bacteroides caccae 0.961 | Bacteroides clarus 0.982 | Bacteroides dorei 1.05 | Bacteroides stercoris 0.986 | [1] 0.995 | Bacteroides uniformis 0.997 | [2] 0.964 | Clostridium difficile 1.05 | Collinsella aerofaciens 1.02 | Coprococcus comes 1 | Escherichia coli ED1a 0.987 | Escherichia coli IAI1 1.03 | Eubacterium rectale 0.946 | [3] 0.961 | Lactobacillus gasseri 1.08 | Lactobacillus paracasei 0.875 | Odoribacter splanchnicus 0.968 | [4] 1.01 | Parabacteroides merdae 0.991

Cc1cc(N(C)C)nc(Cl)n1
inactive: Akkermansia muciniphila 0.999 | Bacteroides caccae 0.916 | Bacteroides clarus 1.02 | Bacteroides dorei 0.985 | Bacteroides stercoris 1.26 | [1] 1.02 | Bacteroides uniformis 0.98 | [2] 0.985 | Clostridium difficile 0.976 | Collinsella aerofaciens 0.977 | Coprococcus comes 0.97 | Escherichia coli ED1a 1.02 | Escherichia coli IAI1 0.992 | Eubacterium rectale 1.06 | [3] 1.11 | Lactobacillus gasseri 0.947 | Lactobacillus paracasei 0.99 | Odoribacter splanchnicus 0.998 | [4] 1.03 | Parabacteroides merdae 0.998

CC(C)CCCCCCc1ccc(O)cc1
inactive: Akkermansia muciniphila 0.981 | Bacteroides caccae 1.03 | Bacteroides clarus 1.03 | Bacteroides dorei 1.01 | Bacteroides stercoris 0.923 | [1] 0.992 | Bacteroides uniformis 0.965 | [2] 1.03 | Clostridium difficile 1.07 | Collinsella aerofaciens 0.979 | Coprococcus comes 1.01 | Escherichia coli ED1a 1.02 | Escherichia coli IAI1 1.01 | Eubacterium rectale 0.879 | [3] 1.16 | Lactobacillus gasseri 0.948 | Lactobacillus paracasei 1.03 | Odoribacter splanchnicus 1.05 | [4] 1.02 | Parabacteroides merdae 0.968

CN(C(=O)NC(C)(C)c1ccccc1)c1ccccc1
inactive: Akkermansia muciniphila 0.911 | Bacteroides caccae 1.04 | Bacteroides clarus 0.999 | Bacteroides dorei 0.988 | Bacteroides stercoris 0.824 | [1] 1.01 | Bacteroides uniformis 1.03 | [2] 0.916 | Clostridium difficile 1.04 | Collinsella aerofaciens 0.969 | Coprococcus comes 1.01 | Escherichia coli ED1a 1.01 | Escherichia coli IAI1 0.974 | Eubacterium rectale 0.981 | [3] 0.909 | Lactobacillus gasseri 1.01 | Lactobacillus paracasei 0.951 | Odoribacter splanchnicus 1.1 | [4] 0.952 | Parabacteroides merdae 1
